DAX1 inh-1: inhibits human nuclear receptor DAX1; P51843; HEK293 Gal4-DAX1 luciferase reporter, luminescence; inhibition, % at 6.75 µM; actives 0.99% (n = 340,000);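 active means inhibition above the mean over all tested compounds plus 3 SD, cut at about 4.2% in these data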;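 further: 0% = DAX1-transfected cells with DMSO and 100% = empty-vector control cells with DMSO; inhibition shows as a rise in luminescence from relieved DAX1 repression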
Target sequence (P51843 207-470 limits assumed): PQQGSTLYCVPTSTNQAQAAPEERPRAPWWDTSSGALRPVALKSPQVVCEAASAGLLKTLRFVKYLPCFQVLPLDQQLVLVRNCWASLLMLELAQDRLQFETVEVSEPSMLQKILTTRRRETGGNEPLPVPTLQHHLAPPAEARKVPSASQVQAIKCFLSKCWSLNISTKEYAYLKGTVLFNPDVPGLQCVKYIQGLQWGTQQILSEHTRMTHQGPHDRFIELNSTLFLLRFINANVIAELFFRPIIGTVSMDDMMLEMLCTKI
DAX1 inh-2: DAX1 (NR0B1) inhibition, primary screen | AID 652010 | actives 1.1% (n = 370,000) | HEK293T StAR-luciferase reporter, SF-1/DAX-1 repression relief | inhibition, % at 6.8 µM;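 active means inhibition above the mean over all tested compounds plus 3 SD, cut at about 3.6% in these data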;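 further: 0% = DAX-1 cells with DMSO and 100% = cells lacking DAX-1 with DMSO; higher inhibition means more luminescence from relief of DAX-1 repression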
hcDAF12 agonist: H. contortus DAF-12 activation, primary screen; activation, % at 6.8 µM; actives 1.4% (n = 370,000); HEK293 hcDAF-12 lit1-tk-luc reporter, luminescence; 0% DMSO, 100% Δ7-dafachronic acid; AID 652067;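 active means activation above the mean of all tested compounds plus 3 SD, cut at about 5.5% in these data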;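 further: 100% = response to 3 µM Δ7-dafachronic acid high control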
hgDAF12 agonist: hgDAF-12 agonism, primary luciferase screen. actives 1.8% (n = 370,000). AID 687014. HEK293 GAL4-hgDAF12 UAS-luciferase reporter, agonist luminescence; normalized to butyrate control. activation, % at 6.8 µM;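 active means activation above a cutoff set at the mean of all screened compounds plus 3 SD, cut at about 10% in these data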;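 further: 0% = DMSO wells and 100% = sodium butyrate wells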
ssDAF12 agonist: S. stercoralis DAF-12 activation, primary screen. HEK293 ssDAF-12/GRIP1 lit1-tk-luc reporter, luminescence; % of 3 µM dafachronic acid response. activation, % at 6.8 µM. actives 1% (n = 370,000). AID 652126;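 active means activation above the mean over all tested compounds plus 3 SD, cut at about 0.9% in these data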;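 further: 0% = DMSO-only wells and 100% = 3 µM delta7-dafachronic acid wells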
DAX1 conf: confirmation of human DAX1 (NR0B1) inhibitors. shares compounds with DAX1 inh-2. HEK293T StAR-promoter luciferase reporter, SF-1/DAX-1 repression. inhibition, % at 6.8 µM. actives 87% (n = 2,400). AID 652134;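 active means inhibition above the average of every tested compound plus 3 SD, cut at about 3.8% in these data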;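 further: 0% = DAX-1 cells with DMSO and 100% = no DAX-1 control cells with DMSO; active compounds raise luminescence by relieving repression of the StAR reporter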
Target sequence (P51843 whole entry, looked up): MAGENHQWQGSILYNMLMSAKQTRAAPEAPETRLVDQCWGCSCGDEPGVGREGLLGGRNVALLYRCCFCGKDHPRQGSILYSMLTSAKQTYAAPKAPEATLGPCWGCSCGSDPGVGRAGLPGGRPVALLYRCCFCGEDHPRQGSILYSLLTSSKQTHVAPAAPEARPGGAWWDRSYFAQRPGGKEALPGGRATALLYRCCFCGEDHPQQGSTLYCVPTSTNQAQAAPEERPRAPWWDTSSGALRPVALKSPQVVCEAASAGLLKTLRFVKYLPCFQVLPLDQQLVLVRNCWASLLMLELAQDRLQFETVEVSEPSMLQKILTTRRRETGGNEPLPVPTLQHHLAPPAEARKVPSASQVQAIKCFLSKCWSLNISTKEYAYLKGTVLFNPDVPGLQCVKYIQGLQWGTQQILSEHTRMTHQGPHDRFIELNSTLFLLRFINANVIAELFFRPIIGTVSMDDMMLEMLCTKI
SF1 AF2mut Luc: nonselective inhibitor or artifact in SF-1 mutant DAX1 counter-screen | shares compounds with DAX1 inh-2 | HEK293 StAR-luciferase, SF-1 AF2 mutant, luminescence | inhibition, % at 6.8 µM | actives 78% (n = 2,400) | AID 652136;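 active means inhibition above the mean of all tested compounds plus 3 SD, cut at about 3% in these data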;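 further: 0% = DAX-1 transfected cells with DMSO and 100% = cells without DAX-1 with DMSO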
LXR ag: LXR-beta agonism as hcDAF-12 counter-screen | AID 743027 | shares compounds with hcDAF12 agonist | HEK293 Gal4-LXR tk-luc reporter, luminescence, 24 h; normalized: DMSO 0%, positive control 100% | 3,400 tested, under 10 active | activation, % at 6.8 µM;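 active means mean percent activation of the reporter above a cutoff set as the average over tested compounds plus their standard deviation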
hcDAF12 conf: confirmation of H. contortus DAF-12 agonists; actives 61% (n = 3,400); HEK293 hcDAF-12 lit1-tk-luc reporter, luminescence; % of Δ7-dafachronic acid response; shares compounds with hcDAF12 agonist; AID 743032; activation, % at 6.8 µM;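 active means mean activation across triplicate tests above the threshold derived from the earlier primary screen, cut at about 5.5% in these data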;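 further: 0% = DMSO only wells and 100% = 3 µM Δ7-dafachronic acid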
hgDAF12 ag: hgDAF-12 agonism, confirmation assay | shares compounds with hgDAF12 agonist | HEK293 GAL4-hgDAF12 luciferase reporter, agonist mode; percent of butyrate response | activation, % at 6.8 µM | actives 80% (n = 3,300);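 active means mean activation over triplicate wells above the hit cutoff derived from the earlier primary screen, cut at about 11% in these data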;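 further: 0% = DMSO low control and 100% = 2 mM sodium butyrate high control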
LXRb DAF12 ctr: LXR-beta agonism as DAF-12 counter-screen. shares compounds with hgDAF12 agonist. HEK293 Gal4-LXR luciferase reporter, 24 h. activation, % at 6.8 µM. 3,300 tested, under 10 active. AID 743051;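 active means mean activation of the triplicate above a set limit carried over from the primary screen, none filed active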
Starred values were filed as active, the others as inactive; · = not tested or not shown. In the library only some 4.1% were active in any assay of this set; here they are far more common.

SMILES	DAX1 inh-1	DAX1 inh-2	hcDAF12 agonist	hgDAF12 agonist	ssDAF12 agonist	DAX1 conf	SF1 AF2mut Luc	hgDAF12 ag	LXRb DAF12 ctr	others
COc1ccc(C(C(=O)N(C)C2CCCC2)N(Cc2ccc(F)cc2)C(=O)c2cc(C)on2)cc1OC (stereo unspecified)	·	-1.0	-1.8	-0.5	-1.6	·	·	·	·
O=C(Nc1ccccc1)c1ccc2ccccc2n1	5.6*	5.4*	18.5*	19.4*	1.9*	12.7*	9.8*	22.2*	1.2	LXR ag=1.3;hcDAF12 conf=16.3*
O=C(NCc1ccccc1)N1CCN(Cc2nc3ccccc3c(=O)[nH]2)CC1	·	-0.4	-3.7	0.6	-0.6	·	·	·	·
O=C(Nc1ncccc1O)c1ccc2c(c1)OCO2	4.1	16.6*	3.8	36.8*	-0.1	27.1*	13.9*	39.1*	0.4
CCOc1ccc2oc(C(=O)Nc3cc(C)ccn3)c(C)c2c1	2.5	13.1*	2.7	13.6*	0.0	11.0*	5.0*	17.2*	0.9
O=C(Oc1coc(CSc2ncccn2)cc1=O)c1ccc([N+](=O)[O-])cc1	·	·	-1.9	1.5	-1.5	·	·	·	·
Oc1ccc2ccccc2c1C=Nc1ccccc1Br	0.6	0.1	-0.5	1.7	0.1	·	·	·	·
O=C(COc1ccccc1)OCC(=O)c1c[nH]c2ccccc12	0.5	-0.6	3.5	1.1	0.3	·	·	·	·
Cc1nc(-c2noc(-c3ccccc3Cl)n2)c(C(F)(F)F)o1	2.5	0.1	1.2	6.8	-0.3	·	·	·	·
Cc1ccc(C(=O)NC2CCC(C)CC2)s1 (stereo unspecified)	0.8	13.8*	3.6	19.5*	1.0*	15.4*	6.6*	18.0*	0.8
Cc1ccc(O)c(C(=O)CC(=O)c2ccccc2Cl)c1	5.3*	5.0*	3.3	22.5*	-0.2	-0.1	1.6	4.7	0.2
O=C(NC(=S)Nc1ccc2c(c1)OCCO2)c1ccccc1F	2.2	7.6*	4.5	18.7*	0.6	12.2*	7.0*	18.3*	0.6
CC(C)c1ccc(NC2CCCN(C(=O)c3cccs3)C2)cc1 (stereo unspecified)	0.1	-3.7	-3.2	-1.4	-1.3	·	·	·	·
C/C(=N/NC(=O)CSc1nnc(-c2ccccc2)n1-c1ccc(Cl)cc1)c1cccc(O)c1	·	-0.8	-1.2	6.6	0.1	·	·	·	·
Nc1c(C(=O)Nc2ccc(Cl)cc2)oc2ccccc12	4.3*	6.4*	21.7*	20.3*	2.2*	15.2*	10.8*	24.2*	1.2	LXR ag=2.0;hcDAF12 conf=15.7*
C[C@H]1[C@@H](NCc2ccccc2)CC[C@@]23CCCN2C(=O)CCC[C@@H]13	·	·	-1.1	-0.6	-1.2	·	·	·	·
O=C(COC(=O)c1cccc([N+](=O)[O-])c1)Nc1ncc(Br)s1	0.1	-0.2	-0.1	0.2	-1.4	·	·	·	·
O=C(CSc1nnc(NC(=O)c2ccc(F)cc2)s1)NCc1ccco1	0.1	6.5*	-0.4	13.9*	-0.1	9.3*	5.1*	12.2*	0.5
S=C(NN=C(c1ccccc1)c1ccccn1)N(Cc1ccccn1)Cc1ccccn1	-5.4	-6.8	-3.6	-8.6	-2.2	·	·	·	·
CC1C2CC(C/C2=N/NC(=O)c2cccs2)C1(C)C (stereo unspecified)	2.9	5.0*	2.9	13.5*	0.0	1.0	0.8	-0.1	0.0
COc1ccc(C(=O)Nc2ccc3c(c2)OCCO3)cc1	-1.3	4.7*	5.8*	15.2*	1.4*	14.5*	5.2*	15.2*	0.8
O=c1[nH]c(=O)n(C2CC(O)C(CO)O2)cc1Br (stereo unspecified)	2.7	10.8*	6.2*	15.5*	-0.6	17.5*	6.8*	20.4*	0.1
O=C(Nc1cccc([N+](=O)[O-])c1)NC1CCCCN(Cc2cccc(Cl)c2)C1=O (stereo unspecified)	·	-0.5	-1.2	-2.6	-1.1	·	·	·	·
CCOc1ccc(NS(=O)(=O)c2cccc(C(=O)N(C)Cc3ccco3)c2)cc1	-1.1	-1.6	-0.5	1.2	-1.5	·	·	·	·
Cc1ccc(C(=O)Nc2nc3ccccc3s2)s1	0.6	4.8*	11.9*	21.4*	0.7	15.8*	6.2*	21.7*	1.2	LXR ag=1.8;hcDAF12 conf=11.1*
SMILES	DAX1 inh-1	DAX1 inh-2	hcDAF12 agonist	hgDAF12 agonist	ssDAF12 agonist	DAX1 conf	SF1 AF2mut Luc	hgDAF12 ag	LXRb DAF12 ctr	others
N/C(=N\OC(=O)/C=C/c1ccccc1Cl)c1ccncc1	1.9	9.2*	6.8*	21.3*	0.0	11.0*	6.3*	16.4*	0.8	LXR ag=1.4;hcDAF12 conf=4.3
C(=C\c1nc(-c2ccccc2)no1)/c1ccccc1	2.8	5.9*	5.8*	17.3*	0.5	17.0*	6.7*	22.7*	0.9
Cc1cc(C(=O)COC(=O)c2ccc(O)cc2)c(C)n1-c1ccccc1F	0.6	0.4	0.5	-0.4	-1.7	·	·	·	·
Nc1cc(N)nc(SCc2cc([N+](=O)[O-])cc3c2OCOC3)n1	0.1	-0.1	-2.6	-5.3	-1.8	·	·	·	·
O=C(c1cc2c(ccc3ccccc32)o1)N1CCCCC1	0.7	14.8*	6.8*	18.0*	1.2*	14.6*	8.7*	13.8*	0.8	LXR ag=1.2;hcDAF12 conf=4.3
Cc1nc(Nc2ccc(C(=O)O)cc2)sc1-c1ccccc1	0.8	5.5*	10.4*	16.6*	2.6*	2.7	0.3	10.0	0.7	LXR ag=1.5;hcDAF12 conf=7.2*
C[C@H](O)[C@@H]1CN2CCc3ccc(N4CCOCC4)cc3[C@@H]2C[C@@H]1N(C)C(=O)c1ccccc1F	·	-0.8	-1.3	4.0	-1.2	·	·	·	·
Cc1ccnc(NC(=O)COc2ccc3c(c2)CCC3)c1	-2.7	13.8*	5.2	13.9*	-0.4	12.2*	4.2*	12.3*	0.9
O=C(Nc1cccc(-c2ccc(N3CCCCC3)nn2)c1)c1ccco1	-1.5	7.3*	4.8	16.4*	1.6*	2.3	3.0*	13.8*	0.6
